An excerpt weighted towards active compounds, which were near 2.4% of everything screened.
CHRM1 agonist = activates human CHRM1 receptor; hit rate 0.33% among 360,000; AID 588814; CHO-K1 hM1, Fluo-8 calcium fluorescence, agonist mode; 0% DMSO, 100% acetylcholine EC100; activation, % at 3 µM;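 active means activation above the run's mean compound activation plus 3 SD, cut at about 16% in these data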;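 further: peak over basal fluorescence ratio within a 140 s kinetic read after compound addition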
Target sequence (P11229 whole entry, looked up): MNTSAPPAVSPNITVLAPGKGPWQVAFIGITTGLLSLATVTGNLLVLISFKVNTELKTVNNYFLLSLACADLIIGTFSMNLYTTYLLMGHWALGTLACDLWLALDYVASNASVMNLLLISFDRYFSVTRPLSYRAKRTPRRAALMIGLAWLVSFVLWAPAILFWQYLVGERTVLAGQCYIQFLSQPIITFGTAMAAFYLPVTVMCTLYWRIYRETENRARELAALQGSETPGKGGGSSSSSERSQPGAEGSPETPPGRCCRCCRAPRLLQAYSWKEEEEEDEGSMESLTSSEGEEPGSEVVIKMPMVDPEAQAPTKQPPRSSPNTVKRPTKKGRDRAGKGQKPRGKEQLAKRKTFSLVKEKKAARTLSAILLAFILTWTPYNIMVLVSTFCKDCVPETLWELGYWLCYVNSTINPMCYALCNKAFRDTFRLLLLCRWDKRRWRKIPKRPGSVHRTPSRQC
CHO-K1 Ca antag = counter-screen for M1 antagonists: effect in parental CHO-K1 cells; ATP-induced calcium, Fluo-8 fluorescence; inhibition, % at 3 µM; hit rate 0.6% among 360,000;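 active means inhibition above a per-plate cutoff, the plate's mean sample inhibition plus 3 SD, cut at about 24% in these data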;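 further: 0% = DMSO plus EC80 ATP and 100% = DMSO alone without ATP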
CHRM1 PAM = human CHRM1 positive allosteric modulation | P11229 | CHO-K1 hM1, Fluo-8 calcium fluorescence, ACh EC20; 0% = ACh EC20, 100% = maximal ACh | activation, % at 3 µM | hit rate 0.088% among 360,000; in the data active means activation above about 19%, passing the limit was not always enough
M1 antag = blocks human M1 muscarinic receptor. P11229. CHO-K1 hM1, Fluo-8 calcium fluorescence, ACh EC80 antagonist. inhibition, % at 3 µM. hit rate 1.3% among 360,000. AID 588852;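 active means percent inhibition above its own plate's cutoff, namely the mean of that plate's compound wells plus 3 SD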;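 further: peak over basal fluorescence ratio during 140 s after agonist addition; 0% = ACh EC80 plus DMSO and 100% = DMSO alone without agonist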
CHO-K1 Ca PAM = nonselective activator or artifact in parental CHO-K1 calcium assay. hit rate 0.02% among 360,000. AID 602247. activation, % at 3 µM. ATP EC20, Fluo-8 calcium fluorescence; 0% at ATP EC20, 100% at ATP max;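 active means activation above the run cutoff, the mean activation of all test compounds plus 3 SD, cut at about 40% in these data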;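 further: peak over basal fluorescence ratio in a 140 s read after ATP addition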
CHO-K1 Ca ag = counter-screen for M1 agonists: effect in parental CHO-K1 cells. Fluo-8 calcium fluorescence; scaled to maximal ATP response, vehicle zero. activation, % at 3 µM. hit rate 0.48% among 360,000. AID 602248; in the data active means activation above about 15%;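 further: untransfected CHO-K1 host cells lacking M1 receptor as counterscreen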
An asterisk follows results filed as active; . = not tested or not shown.

SMILES	CHRM1 agonist	CHO-K1 Ca antag	CHRM1 PAM	M1 antag	CHO-K1 Ca PAM	CHO-K1 Ca ag
Cc1cc(OCCN2CCC(Cc3ccccc3)CC2)ccc1[N+](=O)[O-]	-6.3	-1.5	-31.1	101.0*	17.0	3.1
CCCCCCCCNS(=O)(=O)CCNC1CC1	-6.5	-6.6	1.7	-6.7	-0.7	0.3
CC1(c2ccccc2)NC(=O)N(CC(=O)Nc2ccccc2N2CCCC2)C1=O (stereo not given)	16.2*	12.7	8.0	-2.3	-30.4	3.2
O=c1cc(-c2ccccc2)nc(/C=C/c2ccccc2)[nH]1	10.5	-2.4	10.0	-6.2	16.9	16.8*
CC1CCC(C(C)C)C(OC(=O)C[n+]2cc(-c3ccc(Cl)cc3)n3c2CCC3)C1 (stereo not given)	-2.2	-2.5	-22.5	85.3*	10.3	0.7
O=C1N(c2ccccc2)C[C@@H]2C[C@@H](c3cccc4c3OCO4)N3CCC[C@@]123	-12.3	-7.7	-30.3	48.9*	3.5	1.1
CN(CCCCOc1ccc(F)cc1)Cc1ccccc1	-7.3	-14.3	-12.2	11.9	15.5	0.8
COc1ccccc1CCN1CCCC(CN(C)C(=O)c2ccoc2)C1 (stereo not given)	-5.4	-8.1	-19.8	43.7*	7.1	0.4
CCOC(=S)SCC(=O)Nc1nc(-c2ccc(Br)cc2)cs1	-4.2	-5.2	3.9	32.5*	10.6	2.0
CN1C(=O)C(C)(C)c2cc(S(=O)(=O)NCc3ccc(C(=O)NCc4ccco4)cc3)ccc21	-1.4	-1.4	9.6	-15.8	-8.3	0.1
Cc1sc2ncnc(NCC(c3ccccc3)N(C)C)c2c1C (stereo not given)	-10.6	6.7	-31.0	57.4*	-17.1	4.3
COc1cc(CN2C[C@@H](CO)O[C@@H](n3cnc4c(Nc5ccccc5)ncnc43)C2)cc(OC)c1OC	-0.5	33.4*	-20.0	32.9	-15.4	5.4
COc1ccc(C(C(=O)NC2CCCC2)N(Cc2ccccc2)C(=O)CNC(=O)c2ccco2)cc1 (stereo not given)	1.6	32.2*	1.3	9.7	-3.8	1.2
CCN(CC)CCCNC(=O)CSc1nc(-c2ccc(F)cc2)cc(C(F)(F)F)n1	-8.1	1.2	3.5	5.3	-7.2	0.5
COC(=O)C1CCCCN1C(=O)c1cc(COc2cccc3cccnc23)on1 (stereo not given)	-2.9	8.8	12.0	-14.2	4.7	1.7
Cc1ccccc1-c1cc2c(nn1)-c1ccccc1C2=O	3.0	25.2*	2.8	-23.1	-7.2	0.1
COCCCNC(=S)N(CCCO)Cc1cc2cc3c(cc2[nH]c1=O)OCO3	-1.0	-8.4	6.7	-5.8	17.0	-0.1
CCc1cccc(C)c1NC(=O)C1=C(C(=O)O)CCCC1	-0.7	-18.0	-0.4	1.6	9.9	0.5
COc1ccccc1CCN1CCCC(CN(C)CC(C)(C)CO)C1 (stereo not given)	-9.6	-3.5	-20.4	46.7*	6.7	-0.8
O=C(NCc1cccnc1)c1cccn2c(=O)c3sccc3nc12	-3.2	-3.5	-0.7	19.0	5.2	0.8
CCOC(=O)Cc1csc(NC(=O)c2sc3nc4ccc(C)cc4cc3c2N)n1	0.1	-13.5	34.0*	-6.0	20.4	3.2
Cn1cc(Cl)c(/C(N)=N/OC(=O)c2ccccc2C(F)(F)F)n1	-1.2	-7.6	6.9	-11.4	11.1	1.1
COc1ccc(CCNc2ncnc3[nH]ncc23)cc1OC	2.9	-7.3	-9.7	-15.8	19.5	4.2
COc1ccc(-n2c(-c3ccc(Br)cc3)c[n+]3c2CCc2ccccc2-3)cc1	-10.3	0.4	-28.2	44.1*	19.9	0.0
COc1ccc(-n2cc(CN(C)CCO)c(-c3cccc(F)c3)n2)cc1	-8.8	10.1	-2.2	5.1	-1.8	18.4*
SMILES	CHRM1 agonist	CHO-K1 Ca antag	CHRM1 PAM	M1 antag	CHO-K1 Ca PAM	CHO-K1 Ca ag
O=c1[nH][nH]c2c1[C@H](C1CCCC1)O[C@H](CCc1ccccc1)C2	.	-19.9	.	.	4.7	-0.1
O=c1onc(-c2ccccc2)n1Cc1ccc([N+](=O)[O-])cc1	-9.2	4.5	7.6	-15.7	4.0	-0.2
CCOC(=O)[C@@H]1[C@H]2COc3ccccc3[C@@H]2N2C(=O)N(c3ccc(C(F)(F)F)cc3)C(=O)[C@@]12C	-4.2	-8.7	0.0	-1.4	1.9	-0.2
O=C(CCC1CCCN(C2C3CC4CC(C3)CC2C4)C1)NCc1ccc(F)c(F)c1 (stereo not given)	-4.7	-5.4	-18.1	43.3*	12.2	0.3
COc1cc(OC)c(NC(=O)N2CCOCC2)cc1Cl	-2.5	-8.2	4.1	-0.8	15.4	1.1
O=C(Cn1cc(C(F)(F)F)cc(Cl)c1=O)NC1CCS(=O)(=O)C1 (stereo not given)	-1.4	-7.2	-4.9	8.8	-6.3	0.0
Cc1ccc(NC(=O)CCC(=O)OCC(=O)c2ccc(Oc3ccc([N+](=O)[O-])cc3)cc2)c(C)c1	2.1	29.9*	2.3	9.6	-0.8	1.1
O=C(c1ccc(OC2CCN(C/C=C/c3ccccc3)CC2)cc1)N1CCCCC1	-5.8	0.1	-13.9	29.5*	-12.0	0.8
Cc1c(C(=O)OCC(=O)N(C)Cc2ccccc2)oc2ccccc12	-8.4	5.3	0.5	-0.5	-8.4	1.1
COc1ccc(C2CCCN2CC(O)COc2ccccc2C(C)C)cc1 (stereo not given)	-8.5	-14.1	-2.5	-4.9	4.1	2.8
COc1ccc(/C=C/C(=O)NC(=S)NCC2CCCO2)cc1 (stereo not given)	-6.3	2.1	-1.4	6.2	6.3	4.4
CCCCCCCn1c(=O)c(C(=O)OC)c(N)c2ccccc21	3.8	4.4	-14.8	27.6	-7.9	22.8*
CC(=O)Nc1ccc(S(=O)(=O)N2CCC3(CC2)CC(=O)c2ccccc2O3)cc1	-2.7	8.8	-14.7	31.6*	-17.4	1.6
Cc1ccc(CNC(=O)c2cccnc2Sc2cccc(Cl)c2)cc1	22.4*	-16.1	7.2	-5.9	28.7	6.2
O=C(CN1C(=O)NC2(CCCC2)C1=O)Nc1ccccc1N1CCCC1	-1.5	-13.1	11.9	-15.2	14.2	2.1
Cc1ccc2c(c1)NC(=O)C(CC(=O)Nc1ccc(CN3CCC(C)CC3)cc1)O2 (stereo not given)	-13.4	-6.9	-34.8	101.0*	21.8	-0.1
COc1ccc(-c2cn3cccnc3n2)cc1F	-7.8	18.7	11.4	-6.9	-10.6	-0.6
CC1(c2ccc(OC(F)F)cc2)NC(=O)N(CC(=O)Nc2ccc(F)cc2)C1=O (stereo not given)	28.8*	2.5	6.2	4.6	23.8	24.7*
O=C(NCC1CCOCC1)C1CCC(=O)N(Cc2cccc(C(F)(F)F)c2)C1 (stereo not given)	-5.3	-4.5	0.2	-1.8	-3.8	0.2
CCOCCCNc1ncnc2c1[nH]c1ccccc12	-0.8	3.8	-9.1	18.2	1.7	5.9
Oc1ccc(Br)cc1C=Nc1ccc2c3c(cccc13)CC2	10.9	32.4*	-1.8	12.6	2.7	22.0*

Assay outcomes deposited in PubChem by The Scripps Research Institute Molecular Screening Center.
